# Results as given in article PMC5540273 (PLoS ONE, 2017).
# Key:
# Conditions in all cases: concentration: 1 μM, replicates: in singlicate; n = 1
# [1] = system: MAP3K4
# [2] = system: MAP4K2
# [3] = system: MAP4K3
# [4] = system: MAP4K4
# [5] = system: MAP4K5
# [6] = system: MAPKAPK2
# [7] = system: MAPKAPK5
# [8] = system: MARK1
# [9] = system: MARK2
# [10] = system: MARK3
# [11] = system: MARK4
# [12] = system: MAST1
# [13] = system: T1, MEK1
# T1 construct: gene MAP2K1
# [14] = system: T2, MEK2
# T2 construct: gene MAP2K2
# [15] = system: T3, MEK3
# T3 construct: gene MAP2K3
# [16] = system: T4, MEK4
# T4 construct: gene MAP2K4
# [17] = system: T5, MEK5
# T5 construct: gene MAP2K5
# [18] = system: T6, MEK6
# T6 construct: gene MAP2K6
# [19] = system: MELK
# [20] = system: MERTK
# 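Note: KINOMEscan kinase panel screen.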
SMILES,%Inh [1],%Inh [2],%Inh [3],%Inh [4],%Inh [5],%Inh [6],%Inh [7],%Inh [8],%Inh [9],%Inh [10],%Inh [11],%Inh [12],%Inh [13],%Inh [14],%Inh [15],%Inh [16],%Inh [17],%Inh [18],%Inh [19],%Inh [20]
Cl.c1ccc(Cn2cnc3cc(Nc4ncnc5ccccc45)ccc32)cc1 [GW272142],0%,0%,0%,0%,0%,15%,0%,0%,0%,0%,0%,0%,0%,0%,0%,8%,56%,0%,13%,10%
COC(=O)c1c(-c2ccccc2)c2cc(Br)ccc2c(=O)n1Cc1ccc(NC(=O)CCC(=O)O)cc1,38%,0%,0%,0%,0%,16%,4%,7%,6%,0%,4%,29%,0%,3%,11%,10%,10%,21%,7%,3%
COc1ccc(-c2cc3c(C)nc(N)nc3n([C@H]3CC[C@H](OCCO)CC3)c2=O)cn1,4%,0%,30%,0%,0%,0%,0%,0%,1%,0%,0%,0%,0%,0%,5%,0%,0%,16%,19%,0%
COc1cccc(C2=C(N(C)c3ccccc3)C(=O)NC2=O)c1 [SB-334865],12%,0%,0%,0%,0%,17%,0%,0%,0%,0%,1%,0%,0%,0%,0%,4%,6%,0%,0%,18%
O=C1NC(=O)C(c2ccccc2)=C1Nc1cccc(O)c1 [SB-390534],24%,26%,0%,1%,0%,27%,20%,3%,9%,22%,0%,33%,16%,14%,10%,12%,29%,0%,4%,9%
COc1cc(Nc2nccc(N3CCC(NC(=O)C4COc5ccccc5O4)C3)n2)cc(OC)c1OC (stereo not drawn) [GSK1379761],22%,0%,2%,6%,0%,0%,0%,0%,0%,0%,0%,0%,25%,0%,0%,0%,97.2%,0%,11%,36%
Nc1nccc2scc(-c3ccc4c(c3)CCN4C(=O)Cc3ccccc3)c12 [GSK2576924],10%,6%,17%,24%,48%,6%,0%,0%,1%,1%,0%,0%,2%,7%,0%,5%,93.2%,6%,16%,22%
CCS(=O)c1ccc(-c2coc3ccc(-c4nnc(C)o4)cc23)cc1 (stereo not drawn),0%,0%,0%,5%,4%,0%,7%,4%,8%,17%,0%,53%,0%,8%,6%,23%,22%,0%,0%,0%
CCn1c(-c2ccoc2)nc2cnccc21 [SB-733887],0%,0%,0%,11%,5%,16%,0%,0%,0%,3%,0%,9%,18%,0%,5%,14%,38%,0%,22%,5%
COc1ccc(CNC(=O)NC2CCN(c3ccnc(Nc4ccc(F)cc4)n3)C2)cc1 (stereo not drawn) [GSK1379706],0%,0%,0%,3%,2%,24%,2%,0%,0%,4%,3%,53%,29%,21%,0%,28%,25%,12%,21%,39%
Fc1cccc(CSc2nnc(-c3ccc4c(c3)CCO4)o2)c1,0%,8%,0%,0%,0%,25%,16%,0%,20%,5%,0%,0%,3%,5%,6%,5%,14%,0%,0%,2%
CCC(=O)c1c(-c2ccccc2)c2cc(Cl)ccc2c(=O)n1Cc1cc(S(C)(=O)=O)n(CCC(C)(C)O)n1,14%,0%,0%,0%,18%,23%,20%,0%,15%,18%,0%,0%,11%,19%,23%,40%,0%,8%,16%,13%
Cn1c(=O)c(F)c(Nc2ccc(I)cc2F)c2c(=O)n(OC[C@H](O)CO)cnc21,27%,0%,0%,0%,5%,0%,0%,0%,0%,7%,33%,37%,99.6%,99.1%,0%,0%,0%,0%,13%,5%
COc1cccc(-n2cnc3c(N)ncnc32)c1 [SKF-97416],31%,33%,0%,0%,0%,0%,1%,0%,13%,37%,0%,59%,12%,12%,43%,36%,80%,18%,0%,0%
Cc1cccc(-c2nc(Nc3ccc4c(cnn4C)c3)c3ccccc3n2)n1 [GW876731],10%,0%,0%,0%,0%,0%,0%,12%,0%,34%,8%,100%,0%,0%,0%,0%,0%,5%,0%,0%
CCn1c(-c2nonc2N)nc2ccccc21 [SB-693162/GW549034],0%,4%,0%,0%,0%,0%,33%,0%,25%,0%,0%,5%,30%,25%,47%,48%,18%,0%,15%,0%
CCc1ccc(-c2ccc3c(c2)-c2nn(C)cc2S(=O)(=O)N3C)cc1,1%,0%,0%,19%,22%,0%,0%,24%,0%,0%,16%,0%,53%,18%,17%,0%,27%,0%,0%,0%
Cc1ccccc1COc1cc(-n2cnc3cc(Cl)ccc32)sc1C(N)=O [GW813349],20%,0%,0%,12%,20%,0%,0%,0%,0%,14%,8%,0%,6%,14%,19%,0%,59%,0%,33%,16%
OCCCNc1nccc(-c2c(-c3cccc(C(F)(F)F)c3)nn3cc(C(F)(F)F)ccc23)n1 [GW630813],4%,0%,0%,6%,2%,7%,0%,0%,0%,0%,0%,0%,0%,0%,0%,0%,7%,0%,0%,12%
CCS(=O)(=O)c1ccc(OC)c(Nc2ncc(-c3ccc(F)cc3)o2)c1.Cl [GW591947],22%,0%,0%,5%,0%,1%,0%,0%,0%,0%,0%,0%,0%,0%,0%,6%,18%,0%,0%,28%
COc1ccc(-c2cc3c(C)nc(N)nc3n([C@H]3CC[C@H](O)CC3)c2=O)cn1,0%,0%,3%,0%,0%,0%,0%,0%,0%,0%,0%,0%,0%,0%,0%,0%,0%,0%,3%,0%
